Measured values taken from PubChem BioAssay (EPA / NIEHS).
Active and inactive are the calls of the source. Rule for the calls: active = hit-call score of the fitted dose curve at least 0.9, where 1 is the maximum; inactive = score below 0.9.

Each molecule was assayed on solute carrier (SLC22A6), SLC22A6 (gene 9356) (assay: LTEA_HepaRG_SLC22A6: Life Technologies and Expression Analysis (LTEA) Assay for solute carrier (SLC22A6) using HepaRG (AID 2283653)). Settings: mRNA level, 48 h; actives raise or lower the signal.
Description: LTEA_HepaRG is a cell based, multiplexed-readout assay that uses HepaRG, a human liver cell line, with measurements taken at 48 hours after chemical dosing on a 96-well plate.LTEA_HepaRG_SLC22A6 is one of 102 assay component(s) measured in the LTEA HepaRG cell culture assay. It is a marker of NR mediated transport.Data from the assay component LTEA_HepaRG_SLC22A6 was analyzed into 1 endpoint. This assay endpoint, LTEA_HepaRG_SLC22A6, was analyzed with bidirectional fitting relative to DMSO as the negative control and baseline of activity. Using a type of inducible reporter, measures of mRNA induction for gain or loss-of-signal activity can be used to understand regulation of transcription factor activity. To generalize the intended target to other relatable targets, this assay endpoint is annotated to the transporter intended target family, where the subfamily is organic anion transporter.
A total of 1060 chemcials from the ToxCast library were tested in eight-point concentration-response experiments. Cell culture and cytotoxicity assays were conducted at Thermo Fisher Scientific's Custom Services facility (Madison, WI). A single lot of human HepaRG cells (Thermo Fisher Scientific, Frederick, MD) was used for the cell culture experiments. 96-well format collagen type I coated plates of human HepaRG cells were prepared using established methods. Briefly, cryopreserved HepaRG cells were thawed, plated at a density of approximately 100,000 cells/well in HepaRG Thaw, Plate, and General Purpose media (HPRG770, Thermo Fisher Scientific), and incubated for 48 hours. 0.5% DMSO was selected as vehicle control to balance the requisite need of DMSO in HepaRG cultures to maintain differentiation (for example, baseline metabolism, proportions of hepatocytes vs. cholangiocytes), while enabling further hepatic receptor pathway activation (for example, PXR and CAR) in response to chemical exposure. 48 hours after plating, the culture medium was replaced with HepaRG Serum-Free Incudtion Media. Cells were exposed to each test chemical in duplicate and maintained in CO2 incubators for another 48 hours. Chemical plates were thawed to room temperature and 200x concentrations of treatment groups were prepared. 8-point conentration-reponse curves were made with the highest exposure at 100 uM, followed by half-log dilutions, all in 0.5% DMSO. Each test plate contained variouse controls, induction positive controls (1mM phenobarbital), cytotoxicity positive controls ([…] aflatoxin B1), vehicle controls (0.5% DMSO), and total lysis controls (0.5% DMSO). Cell morphology images were taken using an Essen IncuCyte FLR automated microscope, with six 96-well plates imaged in about 24 minutes. Images were captured and exported and JPEG files. Spent culture media was transfered to black-well plates for the LDH assay, and remaining media was sorted at -80 C for later use. Cells were treated with RLT buffer and frozen until shipped for gene expression analysis. Total RNA was isolated from the cell suspension in 75 uL of Buffer RLT (Qiagen, Germantown, MD 20874) by Quintiles/Expression Analysis (Durham, NC) using a custom isolation procedure. Total RNA from each plate well was transferred to a preamplification plate. Fluidigm's 96.96 Dynamic ArrayTM (Fluidigm, Amsterdam, the Netherlands) technology was used for gene expression analyses by quantitative reverse transcription polymerase chain reaction (qRT-PCR, performed by Quintiles/Expression Analysis, Durham, NC)89. Standard TaqManTM Assays (Applied Biosystems/ThermoFisher Scientific, Foster City, CA) were used to assess the expression of 93 genes selected based on their selectivity and sensitivity to important hepatic receptors known to be modulated by environmental chemicals; importance in human hepatocyte functionality; and hepatotoxicity. […]
In the case of CC[C@H](C)[C@H]1O[C@]2(C=C[C@@H]1C)C[C@@H]1C[C@@H](C/C=C(\C)[C@@H](O[C@H]3C[C@H](OC)[C@@H](O[C@H]4C[C@H](OC)[C@@H](NC)[C@H](C)O4)[C@H](C)O3)[C@@H](C)/C=C/C=C3\CO[C@@H]4[C@H](O)C(C)=C[C@@H](C(=O)O1)[C@]34O)O2, the outcome is reported as “inactive”.
In the case of CCOP(=S)(Oc1cnc(C(C)(C)C)nc1)OC(C)C (stereo not given), the outcome is reported as “inactive”.
For CCCCN(CC)c1c([N+](=O)[O-])cc(C(F)(F)F)cc1[N+](=O)[O-], the outcome was “inactive”.
With CCOC(=O)CC(SP(=O)(OC)OC)C(=O)OCC (stereo not given) the outcome was “inactive”.
In the case of CCc1cccc(CC)c1N(COC)C(=O)CCl, the outcome is reported as “inactive”.
CC1(C(=O)Nc2ccc(O)c(Cl)c2Cl)CCCCC1 was tested, and the outcome was “inactive”.
CNC(=O)Oc1cccc2c1OC(C)(C)O2 was tested, and the outcome was “inactive”.
CC(COc1ccc(Oc2ccccc2)cc1)Oc1ccccn1 (stereo not given) was tested, and the outcome was “inactive”.
With CSc1nc(NC(C)C)nc(NC(C)C)n1 the outcome was “inactive”.
CCOP(=S)(OCC)Oc1ccc2c(C)c(Cl)c(=O)oc2c1 was tested, and the outcome was “inactive”.
